The supplement of paper PMC10127200
Structures can show the parent of a compound that is named as a salt.

system: 786-O; test: Euclidean distance of Cell Painting phenotypic profile (signed KS, 77 features) to DMSO centroid (dimensionless distance); 5 or 10 uM (library dependent); higher = stronger phenotypic change vs DMSO (phenoactivity); conditions: 48 h
How it was run: (§1)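 Stained cells were imaged confocally at 20X with 9 fields per well, after 48 h of exposure to library compounds at 10 or 5 uM (set by library; 0.1% DMSO final). The cells were five cancer lines and a healthy fibroblast line. From the images, Harmony extracted 77 features, each expressed as a signed Kolmogorov-Smirnov statistic relative to same-plate vehicle wells. Phenoactivity is measured as Euclidean distance to the median vehicle profile, using plate-position-corrected, correlation-weighted profiles averaged across replicates at the top dose.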

Compound	Euclidean distance
COc1cc2nc(N3CCN(C(=O)C4CCCO4)CC3)nc(N)c2cc1OC (centres undefined) [Terazosin HCl]	1.12
C=C1/C(=C\C=C2/CCC[C@]3(C)[C@@H]([C@H](C)CCCC(C)C)CC[C@@H]23)C[C@@H](O)C[C@@H]1O [Alfacalcidol]	2.68
COc1ncc(-c2ccc3nccc(-c4ccnnc4)c3c2)cc1NS(=O)(=O)c1ccc(F)cc1F	4.98
CNC(=O)CN(CCN(CCN(CC(=O)[O-])CC(=O)NC)CC(=O)[O-])CC(=O)[O-].O.[Gd+3] [Gadodiamide Hydrate]	1.58
CC(C)Cc1ccc(C(C)C(=O)O)cc1 (centres undefined) [Ibuprofen]	0.948
O=C1[C@H]2CCCC[C@H]2C(=O)N1CCCCN1CCN(c2nsc3ccccc23)CC1 [Perospirone hydrochloride]	2.05
CC(=O)Oc1cc(C(C)C)c(OCCN(C)C)cc1C [Moxisylyte hydrochloride]	0.394
OCc1cc([C@@H](O)CNCCCCCCOCCOCc2c(Cl)cccc2Cl)ccc1O [Vilanterol Trifenate]	1.28
CC[C@H]1OC(=O)[C@H](C)[C@@H](O[C@H]2C[C@@](C)(OC)[C@@H](O)[C@H](C)O2)[C@H](C)[C@@H](O[C@@H]2O[C@H](C)C[C@H](N(C)C)[C@H]2O)[C@](C)(O)C[C@@H](C)CN(C)[C@H](C)[C@@H](O)[C@]1(C)O [Azithromycin]	0.885
CN(C)C1CCN(C(=O)c2ccc(NC(=O)Nc3ccc(-c4nc(N5CCOCC5)nc(N5CCOCC5)n4)cc3)cc2)CC1	3.29
O=C(O)C1(C(=O)O)CCC1.[NH2-].[NH2-].[Pt+2] [Carboplatin]	2.76
O=C(N/N=C/c1ccc(O)c(O)c1)c1cc2ccccc2cc1O [Dynasore]	0.917
C[C@@H](NC(=O)c1ncnc(N)c1Cl)c1ncc(C(=O)Nc2cc(C(F)(F)F)c(Cl)cn2)s1	1.57
CCCC(CCC)C(=O)O [Valproic acid sodium salt (Sodium valproate)]	0.85
Clc1ccc(C(Cn2ccnc2)OCc2csc3c(Cl)cccc23)c(Cl)c1 (centres undefined) [Sertaconazole nitrate]	1.47
Cc1cc(Nc2ccc(NC(=O)c3ccc(Nc4ccnc5ccccc45)cc3)cc2)nc(N)n1	1.66
C=C1/C(=C\C=C2/CCC[C@]3(C)[C@@H]([C@H](C)/C=C/[C@@H](O)C4CC4)CC[C@@H]23)C[C@@H](O)C[C@@H]1O [Calcipotriene]	0.625
CONC(=O)c1ccccc1Nc1cc(Nc2cc(C)nn2C(C)C)ncc1Cl	1.35
O=C1OC2(c3ccc(O)cc3Oc3cc(O)ccc32)c2ccccc21 [Fluorescein]	0.775
C[C@H]1[C@H](NC(=O)/C(=N\OC(C)(C)C(=O)O)c2csc(N)n2)C(=O)N1S(=O)(=O)O [Aztreonam]	1.13
CCC(CC)CC1(C(=O)Nc2ccccc2SC(=O)C(C)C)CCCCC1	1.26
Brc1c(NC2=NCCN2)ccc2nccnc12 [Brimonidine Tartrate]	0.514
Cc1cc(C)c(Nc2ccnc(Nc3ccc(C#N)cc3)n2)c(C)c1 [Dapivirine (TMC120)]	2.34
N=C(N)NC(=O)Cc1c(Cl)cccc1Cl [Guanfacine Hydrochloride]	1.58
CO[C@H]1C[C@@H]2CC[C@@H](C)[C@@](O)(O2)C(=O)C(=O)N2CCCC[C@H]2C(=O)O[C@H]([C@H](C)C[C@@H]2CC[C@@H](OCCO)[C@H](OC)C2)CC(=O)[C@H](C)/C=C(\C)[C@@H](O)[C@@H](OC)C(=O)[C@H](C)C[C@H](C)/C=C/C=C/C=C/1C [Everolimus (RAD001)]	2.45

system: A549; test: as above; conditions: 48 h
How it was run: as §1

Compound	Euclidean distance
O=C1c2cccc(O)c2C(=O)c2c(O)cccc21 [Danthron]	0.914
Cc1c(-c2cnccn2)ssc1=S [Oltipraz]	0.941
CO[C@H]1/C=C/O[C@@]2(C)Oc3c(C)c(O)c4c(O)c(c(/C=N/N5CCN(C)CC5)c(O)c4c3C2=O)NC(=O)/C(C)=C\C=C\[C@H](C)[C@H](O)[C@@H](C)[C@@H](O)[C@@H](C)[C@H](OC(C)=O)[C@@H]1C [Rifampin]	0.64
C/C(=N\NC(=S)N1CCC1)c1ccccn1	3.49
Cc1nnc(SCC2=C(C(=O)O)N3C(=O)[C@@H](NC(=O)Cn4cc(Cl)c(=O)c(Cl)c4)[C@H]3SC2)s1 [Cefazedone]	0.841
CC(=O)OCC[N+](C)(C)C [Acetylcholine iodide]	0.442
CCCC(=O)Nc1cccc(NC(=O)c2ccccc2Br)c1	1.02
Nc1ncn([C@@H]2O[C@H](CO)[C@@H](O)[C@H]2O)c(=O)n1 [Azacitidine]	1.89
O=C(/C=C/C#Cc1cccc(NS(=O)(=O)c2ccccc2)c1)NO [Oxamflatin]	3.01
CNCCc1ccccn1 [Betahistine mesylate]	0.566
COc1ccc2cc([C@H](C)C(=O)O)ccc2c1 [Naproxen]	0.78
OCC(O)CN1CCN(c2ccccc2)CC1 (centres undefined) [Dropropizine]	1.8
C=CC(=O)Nc1cccc(Nc2nc(Nc3ccc(N4CCN(C(C)=O)CC4)cc3OC)ncc2C(F)(F)F)c1	0.866
C/C(=C\c1ccc(C(=O)O)cc1)c1ccc2c(c1)C(C)(C)CCC2(C)C [TTNPB (Arotinoid Acid)]	1.39
COc1cc2nc(N3CCN(C(=O)C4CCCO4)CC3)nc(N)c2cc1OC (centres undefined) [Terazosin HCl]	0.699
C=C1/C(=C\C=C2/CCC[C@]3(C)[C@@H]([C@H](C)CCCC(C)C)CC[C@@H]23)C[C@@H](O)C[C@@H]1O [Alfacalcidol]	1.49
COc1ncc(-c2ccc3nccc(-c4ccnnc4)c3c2)cc1NS(=O)(=O)c1ccc(F)cc1F	3.16
CNC(=O)CN(CCN(CCN(CC(=O)[O-])CC(=O)NC)CC(=O)[O-])CC(=O)[O-].O.[Gd+3] [Gadodiamide Hydrate]	0.803
CC(C)Cc1ccc(C(C)C(=O)O)cc1 (centres undefined) [Ibuprofen]	0.452
O=C1[C@H]2CCCC[C@H]2C(=O)N1CCCCN1CCN(c2nsc3ccccc23)CC1 [Perospirone hydrochloride]	1.44

Compound	Euclidean distance
CC(=O)Oc1cc(C(C)C)c(OCCN(C)C)cc1C [Moxisylyte hydrochloride]	0.612
OCc1cc([C@@H](O)CNCCCCCCOCCOCc2c(Cl)cccc2Cl)ccc1O [Vilanterol Trifenate]	0.985
CC[C@H]1OC(=O)[C@H](C)[C@@H](O[C@H]2C[C@@](C)(OC)[C@@H](O)[C@H](C)O2)[C@H](C)[C@@H](O[C@@H]2O[C@H](C)C[C@H](N(C)C)[C@H]2O)[C@](C)(O)C[C@@H](C)CN(C)[C@H](C)[C@@H](O)[C@]1(C)O [Azithromycin]	0.638
CN(C)C1CCN(C(=O)c2ccc(NC(=O)Nc3ccc(-c4nc(N5CCOCC5)nc(N5CCOCC5)n4)cc3)cc2)CC1	3.49
O=C(O)C1(C(=O)O)CCC1.[NH2-].[NH2-].[Pt+2] [Carboplatin]	1.98
O=C(N/N=C/c1ccc(O)c(O)c1)c1cc2ccccc2cc1O [Dynasore]	1.21
C[C@@H](NC(=O)c1ncnc(N)c1Cl)c1ncc(C(=O)Nc2cc(C(F)(F)F)c(Cl)cn2)s1	2.12
CCCC(CCC)C(=O)O [Valproic acid sodium salt (Sodium valproate)]	0.706
Clc1ccc(C(Cn2ccnc2)OCc2csc3c(Cl)cccc23)c(Cl)c1 (centres undefined) [Sertaconazole nitrate]	1.42
Cc1cc(Nc2ccc(NC(=O)c3ccc(Nc4ccnc5ccccc45)cc3)cc2)nc(N)n1	3.02
C=C1/C(=C\C=C2/CCC[C@]3(C)[C@@H]([C@H](C)/C=C/[C@@H](O)C4CC4)CC[C@@H]23)C[C@@H](O)C[C@@H]1O [Calcipotriene]	1.01
CONC(=O)c1ccccc1Nc1cc(Nc2cc(C)nn2C(C)C)ncc1Cl	1.28
O=C1OC2(c3ccc(O)cc3Oc3cc(O)ccc32)c2ccccc21 [Fluorescein]	0.447
C[C@H]1[C@H](NC(=O)/C(=N\OC(C)(C)C(=O)O)c2csc(N)n2)C(=O)N1S(=O)(=O)O [Aztreonam]	0.951
CCC(CC)CC1(C(=O)Nc2ccccc2SC(=O)C(C)C)CCCCC1	1.07
Brc1c(NC2=NCCN2)ccc2nccnc12 [Brimonidine Tartrate]	0.618
Cc1cc(C)c(Nc2ccnc(Nc3ccc(C#N)cc3)n2)c(C)c1 [Dapivirine (TMC120)]	2.56
N=C(N)NC(=O)Cc1c(Cl)cccc1Cl [Guanfacine Hydrochloride]	0.941
CO[C@H]1C[C@@H]2CC[C@@H](C)[C@@](O)(O2)C(=O)C(=O)N2CCCC[C@H]2C(=O)O[C@H]([C@H](C)C[C@@H]2CC[C@@H](OCCO)[C@H](OC)C2)CC(=O)[C@H](C)/C=C(\C)[C@@H](O)[C@@H](OC)C(=O)[C@H](C)C[C@H](C)/C=C/C=C/C=C/1C [Everolimus (RAD001)]	1.83
